{
  "source": "PubChem BioAssay (NCI)",
  "note": "Compounds without any hit were thinned out: in the full panel of roughly 83,000, 20% have a hit.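 Negative percent growth values reflect cell death: -40 means 40% of the cells present at the start died, and -100 means all died.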 A number with no mark means an inactive call. Activity calls are given as the source filed them. The calls were made as follows: active = growth percent below 10; inactive = the rest.",
  "data": [
    {"tested_on": "HL-60(TB) leukemia", "test": "NCI-60 one-dose screen, 48 h (100 = growth as untreated, 0 = no growth, -100 = all killed)", "settings": "10 µM unless noted", "values": [
      {"compound": "COc1ccccc1-n1cc(C#N)c(N)c1C(=O)c1ccc(C)cc1", "growth": "56.7%"},
      {"compound": "C#C[C@]1(O)CC[C@H]2[C@@H]3CC=C4c5sc(-c6ccc(OC)cc6)nc5CC[C@]4(C)[C@H]3CC[C@@]21C", "growth": "21.1%"},
      {"compound": "CS(=O)(=O)c1ccc(-c2nc3ccccn3c2-c2nc3ccc([N+](=O)[O-])cc3[nH]2)cc1", "growth": "95.7%"},
      {"compound": "CN1c2ccccc2Sc2cc(/C=N/Nc3ccnc4cc(Cl)ccc34)ccc21", "growth": "77.1%"},
      {"compound": "CC1=C(C)C(=O)C(Nc2cccc(C(=O)OC(C)(C)C)c2)=CC1=O", "growth": "71%"},
      {"compound": "Nc1ccccc1NC(=O)c1ccc(NC(=O)C/C=C/c2cccnc2)cc1", "growth": "12.6%"},
      {"compound": "C#CCOc1ccc(/C=N/Nc2nc(-c3cc4cc(Br)cc(Br)c4oc3=O)cs2)cc1", "growth": "85.9%"},
      {"compound": "Cc1cc(NS(=O)(=O)c2ccc(NC(=O)CSc3nc4ccccc4c(=O)n3-c3ccccc3)cc2)no1", "growth": "110%"},
      {"compound": "CNC(=O)c1cc(-c2ccc(NC(=S)Nc3cc(C(F)(F)F)cc(C(F)(F)F)c3)cc2)nc2cccnc12", "growth": "121%"},
      {"compound": "N[C@@H](Cc1cn(-c2c3ccccc3nc3ccccc23)nn1)C(=O)O", "growth": "95.5%"},
      {"compound": "COc1cc(Cn2cc3c(c2)-c2onc(CN4CCCC4)c2CC3)cc(OC)c1OC", "growth": "99%"},
      {"compound": "CCCCCc1ccc(S(=O)(=O)Nc2cccc(-c3csc(NC(=O)CN4CCN(C)CC4)n3)c2)cc1", "growth": "35.8%"},
      {"compound": "O=C(Nc1cccc(Cl)c1)Nc1nc2ccc(-c3cccc4ccccc34)cc2s1", "growth": "66.9%"},
      {"compound": "CN1CCN(Cc2ccc(NC(=O)c3cncc(C#Cc4cnc5ccc(OCCCS(C)(=O)=O)nn45)c3)cc2C(F)(F)F)CC1", "growth": "-6.31% (active)"},
      {"compound": "Nc1nc(-c2cccc([N+](=O)[O-])c2)c(N=Nc2ccccc2[N+](=O)[O-])s1", "growth": "96.5%"},
      {"compound": "CCOC(=O)c1c(Nc2ccccc2)nn2c(-c3ccc(OC)c(OC)c3)ccnc12", "growth": "43.3%"},
      {"compound": "NS(=O)(=O)Oc1ccc2nc(Nc3ccc(F)c(F)c3)ccc2c1", "growth": "71.3%"},
      {"compound": "COC(=O)C1CCCN(S(=O)(=O)/N=C2\\NC(=O)NC2=C(Cl)Cl)C1", "note": "(stereo not given)", "growth": "73.6%"},
      {"compound": "NC(=O)c1c(NC(=O)c2ccccc2C(F)(F)F)sc2c1CCC(=O)C2", "growth": "1.97% (active)"},
      {"compound": "COc1ccc(COc2ccc(/C=C3/C(=O)Nc4cc(Cl)ccc43)cc2)cc1", "growth": "119%"},
      {"compound": "CC(Nc1ncnc2ccc(-c3cnc4cnccn34)cc12)c1ccccc1", "note": "(stereo not given)", "growth": "52.4%"},
      {"compound": "Cc1ccc(C(=O)NN2C(=O)/C(=C/C=C/c3ccco3)SC2=S)cc1", "growth": "30.4%"},
      {"compound": "Cc1ccccc1NC1CC(=O)N(c2ccc(Cl)cc2Cl)C1=O", "note": "(stereo not given)", "growth": "102%"},
      {"compound": "CC(C)(C)Nc1nc2c(OCCc3ccccc3)cccn2c1-c1cccc(Oc2ccccc2)c1", "growth": "0.841% (active)"},
      {"compound": "Oc1ccc(CSc2nnc(-c3ccncc3)n2-c2ccccc2)c2cccnc12", "growth": "10.9%"},
      {"compound": "CCN(CC)c1ccc(/C=N/NC(=O)c2ccc(NS(C)(=O)=O)cc2)cc1", "growth": "3.16% (active)"},
      {"compound": "O=S(=O)(Oc1ccc(-c2nnc(Nc3ccccc3)s2)cc1)C(F)(F)C(F)(F)C(F)(F)C(F)(F)C(F)(F)C(F)(F)F", "growth": "70.6%"},
      {"compound": "COc1ccc(OC)c(NC(=O)CCCCCCNC(=O)C(O)(O)C(F)(F)F)c1", "growth": "10.6%"},
      {"compound": "CCCCCCNC(=O)Oc1ccc(/C(=C(/C)c2ccccc2)c2ccc(OCCN3CCCCCC3)cc2)cc1", "growth": "-39.6% (active)"},
      {"compound": "O=C(CCCCCCNC(=O)C(O)(O)C(F)(F)F)Nc1ccc(Cl)cc1", "growth": "9.84% (active)"},
      {"compound": "NC(N)=Nc1ccc(Oc2cccc(Nc3ccc(Br)c(C(F)(F)F)c3)c2)cn1", "growth": "-62.9% (active)"},
      {"compound": "COc1ccc(/C=N/Nc2ccnc3cc(Cl)ccc23)cc1Cl", "growth": "-37.5% (active)"},
      {"compound": "O=C(NNc1nc2cc(F)c(F)cc2n2c(CN3CC4CNCC4C3)ccc12)c1ncccn1", "note": "(stereo not given)", "growth": "-30.7% (active)"},
      {"compound": "CCCCNNC(=O)c1ccc(-c2cccc(F)c2F)cc1", "growth": "28.4%"},
      {"compound": "O=C(CNc1nc(-c2cccc([N+](=O)[O-])c2)cs1)Nc1cccc([N+](=O)[O-])c1", "growth": "-9.99% (active)"},
      {"compound": "COc1ccc(Oc2ccc(/C=N/NC(=O)CSc3nc4ccccc4c(=O)n3-c3ccc(Cl)cc3)cc2)cc1", "growth": "104%"},
      {"compound": "COc1ccc(/C(=N\\N=C(N)N)c2ccc(Cl)cc2)cc1OC", "growth": "44.9%"},
      {"compound": "O=C(CCn1c[n+](CC(=O)c2ccc(F)cc2)c2ccccc21)Nc1cccc2cccnc12", "growth": "36.7%"},
      {"compound": "COc1ccc(/C(N)=N/C(N)=N/c2nc3ccccc3s2)cc1", "growth": "108%"},
      {"compound": "COc1cc(-c2nc3sccn3c2-c2ccnc(S(C)(=O)=O)n2)ccc1F", "growth": "93.9%"}
    ]}
  ]
}
